This passage reports growth results from PubChem BioAssay (NCI).

About 83,000 compounds went through this panel and 20% of them were active in at least one assay; those are over-represented in the sample as a whole.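 Single-dose data. Exposure time 48 hours. Values below 10 considered active.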 Unmarked numbers belong to inactive results. Active and inactive are the calls of the source.

Common to all, as to experiment: NCI-60 one-dose screen, 48 h (100 = growth as untreated, 0 = no growth, -100 = all killed)
For one test, the system named is T-47D breast. Conditions: 10 µM.
The next test has as its system BT-549 breast. Conditions: 10 µM unless noted.
Another test deals with MDA-MB-435 melanoma. Conditions: 10 µM unless noted.
Another test has as its system SW-620 colon. Conditions: 10 µM unless noted.
For the next test, the system named is MCF7 breast. The note with it: 10 µM unless noted.
A further test concerns HCT-116 colon. Conditions: 10 µM unless noted.
The next test has as its system HCC-2998 colon. The note with it: 10 µM unless noted.
The subject of a further test is KM12 colon. Conditions: 10 µM unless noted.

`CC1(C)N=C(N)N=C(N)N1c1cccc(/C=C/C=C/c2cccc([N+](=O)[O-])c2)c1`: the growth with T-47D breast was 78.1%; in the test with BT-549 breast, 46.1%; in the test on MDA-MB-435 melanoma it was 23.3%; in the test on SW-620 colon, 44.6%; in the test on MCF7 breast, 57.9%; in the test with HCT-116 colon it was 24.7%. Also, the growth in the test with HCC-2998 colon was 45.1%; in the test with KM12 colon it was 35.5%.

For `CCCC1=NNC(=O)C1`, the growth in the test on T-47D breast is 101%; in the test with BT-549 breast it was 99.2%; in the test with MDA-MB-435 melanoma, 98.5%; in the test on SW-620 colon, 99.8%; in the test with MCF7 breast, 96.3%; in the test on HCT-116 colon, 98.5%. Also, the values for the growth with HCC-2998 colon and in the test with KM12 colon were 119% and 117%, respectively.

Regarding `CN1CCN(c2ccc3nc(-c4ccc5nc(-c6ccc(C(F)(F)F)cc6)[nH]c5c4)[nH]c3c2)CC1`, the growth in the test with T-47D breast was 57.9%; in the test on BT-549 breast, 84.6%; with MDA-MB-435 melanoma, 49.8%; with SW-620 colon it was 1.32% (active); with MCF7 breast, 4.4% (active); with HCT-116 colon it was 21.1%. Moreover, the growth in the test with HCC-2998 colon was 87.2%; in the test with KM12 colon, 49.7%.

As for `COc1nc2c(cc1S(=O)(=O)c1ccccc1)CCc1c-2cnn1-c1ccccc1Cl`, the growth was 26.5% with T-47D breast; 51.8% in the test with BT-549 breast; 65.7% with MDA-MB-435 melanoma; 79.1% with SW-620 colon; 42.2% with MCF7 breast; 48.4% with HCT-116 colon. Besides, the growth in the test on HCC-2998 colon was 77.7%; in the test with KM12 colon, 49.7%.

With `O=c1onc(-c2ccccc2)c2ccccc12`, the growth with T-47D breast was 97.8%; in the test with BT-549 breast, 118%; in the test with MDA-MB-435 melanoma, 105%; in the test with SW-620 colon it was 103%; in the test on MCF7 breast, 102%; in the test with HCT-116 colon it was 113%. In addition, the growth is 98.9% in the test on HCC-2998 colon and 110% in the test on KM12 colon.

In the case of `COc1nc2c(cc1S(=O)(=O)c1ccccc1)CCc1c-2cnn1-c1ccccc1`, the growth was 40.4% in the test with T-47D breast; 78.7% in the test with BT-549 breast; 69.3% with MDA-MB-435 melanoma; 89.9% in the test with SW-620 colon; 75.5% with MCF7 breast; 72.4% with HCT-116 colon. The growth with HCC-2998 colon was 98.1%; in the test on KM12 colon, 100%.

Take `CCCCc1ccc(NC(=O)C(F)(F)F)cc1`: the growth was 87.1% with T-47D breast; 87.7% in the test with BT-549 breast; 102% in the test on MDA-MB-435 melanoma; 101% in the test with SW-620 colon; 108% in the test with MCF7 breast; 106% in the test on HCT-116 colon. The growth with HCC-2998 colon is 106%; in the test on KM12 colon, 97.3%.

On to `FC(F)(F)c1cc(CNc2nc(Cl)ncc2Br)cc(C(F)(F)F)c1`, for which the growth with T-47D breast is 82.1%; with BT-549 breast, 90%; in the test on MDA-MB-435 melanoma it was 45.9%; in the test with SW-620 colon, 103%; in the test with MCF7 breast it was 93.3%; in the test with HCT-116 colon, 96.1%. The growth in the test on HCC-2998 colon was 97.8%; in the test on KM12 colon, 71.2%.

As for `COc1ccc(OC2=CC(=O)c3ccc(C)nc3C2=O)cc1`, the growth is 79.9% in the test on T-47D breast; 90.7% in the test on BT-549 breast; 83% in the test on MDA-MB-435 melanoma; 94.9% with SW-620 colon; 72.4% in the test on MCF7 breast; 74.3% in the test on HCT-116 colon. The growth was 102% in the test on HCC-2998 colon and 81.3% in the test with KM12 colon.

As to `Cc1nn(CC(=O)O)c2c1C(=O)CC(C)(C)C2`, the growth in the test on T-47D breast was 104%; with BT-549 breast, 104%; in the test on MDA-MB-435 melanoma, 106%; in the test with SW-620 colon it was 117%; in the test on MCF7 breast, 102%; in the test with HCT-116 colon it was 92.3%. Further, the growth in the test with HCC-2998 colon is 98.9%; in the test with KM12 colon it was 109%.

Turning to `CCCCc1ccc(C(O)(CCN2CC3CCC(CC3)C2)c2ccccc2)cc1` (configuration not stated), the growth in the test with T-47D breast was 73.8%; in the test with BT-549 breast it was 90.2%; in the test on MDA-MB-435 melanoma, 98.2%; with SW-620 colon it was 95.7%; in the test with MCF7 breast it was 95.7%; in the test with HCT-116 colon it was 77%. Also, the results for the growth in the test with HCC-2998 colon and with KM12 colon were 90.1% and 93.2%, respectively.

Turning to `Cc1nc2cc(Nc3nc(Nc4ccc(F)cc4)nc(N4CCN(C)CC4)n3)ccc2n1Cc1ccccc1`, the growth in the test with T-47D breast was -10.7% (active); in the test with BT-549 breast, -49.9% (active); in the test on MDA-MB-435 melanoma, 0.19% (active); in the test on SW-620 colon, 15.6%; in the test with MCF7 breast it was 17.9%; with HCT-116 colon it was -16.3% (active). In addition, the growth in the test with HCC-2998 colon was -14.8% (active); with KM12 colon, 17%.

In the case of `CC1(C)CC(=O)C2=C(C1)Nc1cc3c(cc1C2c1ccc(F)cc1)OCO3` (configuration not stated), the growth with T-47D breast was 85.3%; with BT-549 breast it was 110%; in the test on MDA-MB-435 melanoma, 102%; with SW-620 colon, 104%; in the test on MCF7 breast it was 90.6%; in the test with HCT-116 colon, 96.7%. Moreover, the growth in the test with HCC-2998 colon was 102%; with KM12 colon, 99.3%.

Consider `COc1cc(/C=C/C(=O)C2=C(/C=C/c3ccc(O)c(OC)c3)NC(=O)NC2c2ccc(O)c(OC)c2)ccc1O` (configuration not stated), for which the growth with T-47D breast was 86.7%; in the test on BT-549 breast, 93.4%; in the test with MDA-MB-435 melanoma it was 93.4%; with SW-620 colon it was 94.2%; in the test with MCF7 breast, 82.1%; with HCT-116 colon, 73.3%. Moreover, the growth with HCC-2998 colon was 119%; in the test on KM12 colon, 101%.
